Sm TGR inh = blocks Schistosoma mansoni thioredoxin glutathione reductase | Q962Y6 | Potency, µM (doses to about 114 µM), for the others: at the top dose activity change, negative = inhibition, hits mostly inhibitors | purified TGR, DTNB reduction, TNB absorbance 405 nm | hit rate 3% among 360,000; further: potency means the concentration at half of the fitted maximal effect; on the % scale 0 is the no-effect control and ±100 the full control effect; nearly all actives have a fitted effect of over 60% in size
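Kinetic colorimetric format: TGR-catalysed, NADPH-driven DTNB reduction monitored via TNB absorbance. Enzyme dispensed at 20 nM; compound exposure 15 min at room temperature before reaction start.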
Shiga toxin inh = Shiga toxin inhibition; inhibition, % at 38.7 µM; AID 2315; Vero cells, Shiga toxin protein synthesis inhibition reporter; hit rate 9.2% among 290,000; in the data active means inhibition mostly above about 28%, no sharp cut-off; inactive means mostly below about 43%; further: 0% is about no effect
Giardia FBPA inh = Giardia lamblia aldolase inhibition | A8B2U2 | purified Giardia FBPA | Potency, µM (series often up to 59.6 µM), for inactives: at the highest dose activity, negative = inhibition, usual class: inhibitors | hit rate 0.71% among 290,000 | AID 2451; further: potency means the concentration at half of the fitted maximal effect; on the % scale 0 is the no-effect control and ±100 the full control effect; nearly all actives have a fitted effect of over 55% in size
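40 nM FBPA preincubated 10 min at RT with compound (up to 57.5 uM final), then substrate plus GAPDH/TPI/NAD/arsenate coupling and diaphorase/resazurin added. Fluorescence read after 20 min at RT, 525/598 nm.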
Tb PYK inh = inhibitors of Trypanosoma brucei pyruvate kinase; Q57TT1; TbPYK enzyme, Kinase-Glo Plus ATP luminescence, 45 min; Potency, µM (titrated, usually from 76.8 µM), inactives show at the top dose activity, negative = inhibition, usual class: inhibitors; hit rate 0.12% among 410,000; AID 624173; further: potency means the concentration at half of the fitted maximal effect; on the % scale 0 is the no-effect control and ±100 the full control effect; nearly all actives have a fitted effect of over 50% in size
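Enzyme and substrate buffer are dispensed first and compound is pin-transferred. ADP at 130 uM final then starts the reaction, which runs 45 min at room temperature. Detection reagent is added for 10 min before luminescence is imaged.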
LmPK inh = LmPK (Leishmania mexicana) enzyme inhibition. Q27686. purified LmPK, Kinase-Glo ATP luminescence, 1 h. Potency, µM (titrated, usually from 57.5 µM), for the others: at the highest dose activity change, negative = inhibition, hits mostly inhibitors. hit rate 0.37% among 290,000. AID 1721; further: potency means the concentration at half of the fitted maximal effect; on the % scale 0 is the no-effect control and ±100 the full control effect
Target sequence (Q27686 whole entry, looked up): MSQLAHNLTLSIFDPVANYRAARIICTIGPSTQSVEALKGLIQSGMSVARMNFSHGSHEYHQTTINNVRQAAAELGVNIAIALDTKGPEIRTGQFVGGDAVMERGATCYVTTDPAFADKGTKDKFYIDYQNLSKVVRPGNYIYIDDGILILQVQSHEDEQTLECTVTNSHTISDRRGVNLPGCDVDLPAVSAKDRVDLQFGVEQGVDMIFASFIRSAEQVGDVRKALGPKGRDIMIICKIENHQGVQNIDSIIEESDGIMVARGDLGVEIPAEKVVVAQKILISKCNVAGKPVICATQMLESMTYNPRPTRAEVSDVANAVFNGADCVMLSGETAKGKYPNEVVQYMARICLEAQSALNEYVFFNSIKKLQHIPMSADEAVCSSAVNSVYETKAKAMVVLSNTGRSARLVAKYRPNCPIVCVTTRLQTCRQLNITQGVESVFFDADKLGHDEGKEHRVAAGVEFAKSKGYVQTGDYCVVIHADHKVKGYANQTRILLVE
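Kinase-Glo luminescence read after 1 h RT reaction of 0.1 nM LmPK with 0.5 mM PEP and 0.1 mM ADP. Activity scaled between uninhibited and enzyme-free controls.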
CHX counter = counter-screen hit for Shiga toxin inhibitors, cycloheximide. hit rate 12% among 300,000. AID 2314. max response, %. cell reporter, cycloheximide protein synthesis inhibition counterscreen; in the data active means max response mostly above about 13%, no sharp cut-off; inactive means mostly below about 14%; further: read at 38.3 µM for the half of the compounds with a filed dose; 0% is about no effect
* hit, by the source's call; ? = inconclusive; nt = no result given; [ ] = another dose, or the depositor's remark. The sample as a whole holds a higher share of hits than the screen did. Unless noted, the call rests on the fitted dose curve; in most records, active means well fitted curve in the direction sought with a large enough effect; inconclusive means small, poorly fitted or top-dose-only effect, or another doubt; inactive means no such curve, though single readings can be large; an effect the other way counts as inactive or inconclusive.

SMILES | Sm TGR inh | Shiga toxin inh | Giardia FBPA inh | Tb PYK inh | LmPK inh | CHX counter
NNC(=O)c1ccc(COc2cccc3ccccc23)cc1 | 3% | -8 | 0% | 1% | 0% | -6
Cn1cc([N+](=O)[O-])c(C(=O)Nc2ccn(C34CC5CC(CC(C5)C3)C4)n2)n1 | 1% | 2 | 0% | -10% | -2% | 15*
O=C(C#Cc1ccccc1)c1cccc([N+](=O)[O-])c1 | 0.25µM* | -15 | 0% | -17% | -6% | -2
COc1ccc(OC)c(Nc2nc(-c3sc(N)nc3C)cs2)c1 | -28% | -8 | ? | -6% | -2% | -3
CCCSc1nc(C)c(C(C)=O)cc1C#N | 2% | -11 | 0% | -11% | 5% | -5
CC(C)COc1ccc(C(=O)Nc2cc3nn(-c4ccccc4)nc3cc2Cl)cc1 | 6% | nt | nt | 0% | nt | nt
COc1ccc(-c2nnc(-c3cc4c(ccc5ccccc54)oc3=O)o2)cc1 | 8% | -6 | 5% | -14% | -2% | 1
CCc1ccc(-c2ccc(C(=O)O)cc2)nc1 | 4% | 37 | 17% | ? | ? | 38*
Clc1ccc2nc(-c3ccc(Cl)nc3)[nH]c2c1 | 5% | 53* | -21% | -15% | -2% | 24*
CCc1ccc(C2=NNC(=Nc3c(C)n(C)n(-c4ccccc4)c3=O)SC2)cc1 | -8% | 40 | -11% | -6% | 17% | 13
CC(=O)c1cc(CN2CCC(n3nccc3NC(=O)c3ccccc3)CC2)cs1 | 3% | -9 | nt | -7% | 0% | -2
COc1ccco1 | nt | -4 | 4% | nt | nt | -4
C=C(C)CSC1=C(C#N)C(c2ccccc2Cl)CC(=O)N1 (stereo not drawn) | 4% | -9 | -11% | 13µM* | 4% | 0
CC(=O)c1ccc(-n2c(CCC(=O)O)ccc2-c2ccc(Br)cc2)cc1 | ? | -5 | 10% | -8% | -2% | -2
Cc1ccc(C)c(OCCn2cc(C(=O)O)c3ccccc32)c1 | 4% | 21 | 23% | -3% | 0% | 0
COc1ccc(NC(=O)c2c(NCc3ccc(N(C)C)cc3)sc3c2CCC3)cc1 | 32µM* | nt | nt | ? | nt | nt
Cc1ccc(NC(=O)c2noc3c2CCCCC3)cc1C | 0% | 107* | 5% | 5% | -2% | 43*
COc1ccc(S(=O)(=O)c2c(C(=O)c3ccc(C)c(C)c3)cnc3ccc(C)cc23)cc1 | -1% | nt | nt | 0% | nt | nt
Clc1ccccc1-c1nc(-c2cccnc2)no1 | 2% | 83* | 5% | -1% | -28% | 25*
COc1c(C(=O)NC(=S)Nc2nnn(C)n2)cc2ccccc2c1Br | 0% | -3 | ? | -6% | 1% | 10
CC(C)(C)C1CCc2onc(C(=O)NC3CCCC3)c2C1 (stereo not drawn) | 29% | 23 | 2% | -2% | -1% | 7
C/C=C\C=C/C(=O)Nc1cccc(C2=NOC3(C2)C[C@@H](C(N)=O)N(C(=O)[C@H]2CCC(=O)N2)C3)c1 (stereo partly drawn) | 3.5µM* | 1 | 0% | -13% | -4% | 2
Cc1ccc(C)c(C2=NNC(=NCc3ccccc3)SC2)c1 | -13% | 32* | -5% | ? | -9% | 25
Cc1ccsc1C(=O)N(C)C1CCS(=O)(=O)C1 (stereo not drawn) | -8% | nt | nt | 1% | nt | nt
CC(=O)Nc1nc(-c2ccccc2)c(-c2ccccc2)o1 | -10% | 11 | 8% | -4% | 4% | -2
SMILES | Sm TGR inh | Shiga toxin inh | Giardia FBPA inh | Tb PYK inh | LmPK inh | CHX counter
Cc1ccc(C)c(OCc2cc(C(=O)N3CCN(C4CCCCC4)CC3)no2)c1 | nt | nt | nt | 1% | nt | nt
CCN(C(=O)c1cc2c(=O)oc3ccccc3c2s1)c1ccc(C)c(C)c1 | -5% | nt | nt | -1% | nt | nt
COc1ccc(OC)c(NC(=O)Nc2cccc(OCc3cc(=O)n4cc(C)ccc4n3)c2)c1 | ? | nt | nt | -8% | nt | nt
Clc1cccc(-c2csc(-c3nc(-c4ccc(Br)s4)cs3)n2)c1 | 6% | nt | nt | 0% | nt | nt
O=C(NC(=S)Nc1nc2c(s1)CCCC2)c1ccccc1 | -16% | 95* | ? | -7% | 4% | 58*
C=CCNc1oc(-c2ccco2)nc1S(=O)(=O)c1ccccc1 | 13µM* | 10 | -1% | -4% | -4% | 9
Cc1ccc(-c2cc(C(=O)NN3CCOCC3)c3cc(Br)ccc3n2)o1 | 10µM* | -14 | -20% | -15% | 0% | -2
Clc1ccccc1N/N=C/c1ccc2c(c1)OCO2 | 0% | 115* | 1% | -17% | ? | 76*
CCN(CC)C(=O)[C@H]1CC(CC(=O)NCC23CC4CC(CC(C4)C2)C3)C(=O)N2CCc3c([nH]c4ccc(OC)cc34)[C@]12C (stereo partly drawn) | nt | nt | nt | 3% | nt | nt
CC(C)(C)c1ccc(C(=O)NCCOc2ccccc2F)cc1 | 4% | 34* | 1% | -14% | 3% | 24
CCOc1ccccc1C(=O)N1CCCCC1CCN1CCOCC1 (stereo not drawn) | 0% | nt | nt | 21% | nt | nt
CC(=O)N(CN1C(=O)c2ccccc2C1=O)c1cccc(C)c1 | 6% | 12 | 0% | 2% | 3% | -2
CCc1ccc2occ(CC(=O)NCc3ccccc3)c2c1 | -3% | nt | nt | -5% | nt | nt
O=C(NCC(c1cccnc1)N1CCN(c2ccccc2F)CC1)c1ccc(F)cc1 (stereo not drawn) | -2% | nt | nt | 8% | nt | nt
Cc1ccc(Cl)cc1NC(=O)Cn1nnc2sc3c(c2c1=O)CCC(C(C)(C)C)C3 (stereo not drawn) | 6% | nt | nt | 0% | nt | nt
Nc1c2c(nc3sc4c(c13)CCCC4)CCCCC2 | -14% | 130* | 1% | -13% | -25% | 71*
Cc1ccc(NC(=O)C2CCCN(c3ncnc4c3nc3n4CCCCC3)C2)c(Br)c1 (stereo not drawn) | 6% | nt | nt | -3% | nt | nt
CCCCNC(=O)CCn1c(=O)c2cccn2c2cccnc21 | 8% | nt | nt | -7% | nt | nt
O=S(=O)(CCc1ccncc1)C1Cc2cccc3cccc1c23 (stereo not drawn) | 35µM* | -11 | -3% | -3% | -3% | -2
COc1ccc(-c2cc(-c3ccc(C)cc3)n[nH]2)c(O)c1 | -1% | 94* | 10% | -5% | -3% | 44*
Cc1ccc(C(=O)Nc2ncc(C)s2)s1 | -7% | 42 | -13% | 0% | -6% | 17*
O=C(CCC(=O)c1cccs1)NC(c1ccccc1)c1ccccc1 | -28% | 16 | 1% | 1% | 5% | 13
Cc1cccc(NC(=O)c2cc(Cl)sc2Cl)c1C | 6% | -13 | 2% | -7% | 3% | -2
CCN1C(=O)c2cccc3cccc1c23 | 11µM* | -15 | ? | -6% | 1% | 0
COc1cccc(C(=O)Nc2ncc3c(n2)CC(c2ccc(OC)cc2OC)CC3=O)c1 (stereo not drawn) | 4% | 13 | -3% | 2% | 3% | -2
SMILES | Sm TGR inh | Shiga toxin inh | Giardia FBPA inh | Tb PYK inh | LmPK inh | CHX counter
COc1ccc(-n2c(/C=C/c3cccc4ccccc34)nc3ccccc3c2=O)cc1Cl | 3% | nt | nt | 1% | nt | nt
O=[N+]([O-])c1ccccc1NCCOc1ccccc1 | -2% | 72* | 0% | 0% | -10% | 73*
CC1=NN(c2ccccc2)C(=O)C1C(=O)C(=O)Nc1ccc(F)cc1 (stereo not drawn) | 4% | 79* | -14% | -5% | -2% | 30*
O=C(O)c1ccc(N2C(=O)CC(N3CCN(c4cccc(C(F)(F)F)c4)CC3)C2=O)cc1 (stereo not drawn) | 89µM* | 14 | 2% | 1% | 0% | -1
COc1ccc(CCN(C)C2CC(=O)N(c3ccccc3)C2=O)cc1OC (stereo not drawn) | 11µM* | -11 | -2% | -2% | 1% | -2
COc1cccc(CNC(=O)c2cc3c(s2)-c2c(C)cccc2OC3)c1 | -5% | nt | nt | 0% | nt | nt

Screening results from PubChem.
